# PubChem BioAssay AID1259422 (The Scripps Research Institute Molecular Screening Center, 2018)
# The campaign covered roughly 640,000 compounds. About 9,300 (1.5%) were called active. This excerpt belongs to a sample that is enriched for actives. Unmarked numbers belong to inactive results. No stated cut-off is given here; in the data, active means inhibition above about 32%; inactive means the rest.
# Test: TEAD-YAP interaction inhibition, primary screen, TEAD-YAP interaction inhibitor project, luminescence, HEK-TIYL cells (AID 1259422);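 further: 0% = median of test compound wells and 100% = reference inhibitor wells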
# Conditions: TEAD-Gal4/YAP UAS-luciferase luminescence, at 9.12 µM, stronger effect = higher value
row,Structure (SMILES),inhibition
1,CN(c1ncnc2c1nc1n2CCCCC1)C1CCCCC1,-48%
2,CCNc1nc(NCCc2ccc(OC)cc2)c2ncn(Cc3ccc(C(F)(F)F)cc3)c2n1,12.1%
3,c1cn(-c2ccc(Nc3nc4ncnc(NC5CC5)c4[nH]3)cc2)cn1,45.5% (active)
4,Cc1ccc(-n2ncc3c(N4CCN(C)CC4)ncnc32)c(C)c1,-7.59%
5,O=C1NC2(CCN(C(=O)CCn3ncc4ccccc43)CC2)Nc2ccccc21,-11.1%
6,CCOC(=O)C1CCN(S(=O)(=O)c2cc(Br)ccc2OCC)CC1,0.17%
7,O=C(NC1CCN(Cc2ccccc2)CC1)c1cccc(Nc2nccc3ccccc23)c1,2.07%
8,C=CCN(C)C(=O)c1c(C)nc2ccccn12,-6.06%
9,O=C(Nc1ccc2c(c1)OCCO2)C(=O)Nc1ccc2nc3n(c(=O)c2c1)CCCCC3,-4.8%
10,CCOc1ccccc1-c1noc(-c2cccs2)n1,-16.8%
11,CCc1ccc2c(c1)NC(=O)C2(CC)c1ccc2c(c1)OCO2 (centres undefined),-7.41%
12,COc1ccccc1N1CCN(C(=O)CSc2nc3ccsc3c(=O)n2CCc2ccccc2)CC1,43.9% (active)
13,CCOC(=O)c1ccccc1Nc1nc(-c2ccc(OC)cc2)no1,8.95%
14,COc1cccc(NC(=O)CSc2nc(O)c(C)c(=O)n2-c2ccc(F)cc2)c1,-6.67%
15,COc1cccc(/C=C/C(=O)c2ccc3c(c2)OCCO3)c1,-34.3%
16,CC(=O)Nc1cccc(C(=O)N/N=C/c2c(O)ccc3ccccc23)c1,14.8%
17,COCCNC(=O)c1ccc2c(c1)N=C(C)c1cc(Br)ccc1S2,52.5% (active)
18,COc1cc(C(=O)Nc2ccc(C(=O)O)cc2)c2ccccc2n1,-2.83%
19,COCCNC(=O)c1cc2nc(-c3cccs3)cc(C(F)(F)F)n2n1,8.1%
20,O=C1OC(c2ccccc2Cl)=N/C1=C\c1ccco1,4.9%
21,CC(=O)Nc1ccc(CN2CCOCC2)cc1,-2.53%
22,COc1ccc(/C=C2/N=C(c3cccc4ccccc34)OC2=O)c(OC)c1OC,-1.88%
23,COc1ccc(-c2cc(C(=O)N3CCCCC3)no2)cc1,6.05%
24,CCn1ccc(C(=O)Nc2sccc2C(=O)NC)n1,10.4%
